Calls of active or inactive are those of the source.
Columns and labels:
Albumin (Bos taurus) = Albumin (Bos taurus) (UniProt P02769); assay: compounds binding labelled BSA control protein – biochemical, small-molecule microarray, Alexa647 label, 635/667 nm fluorescence, artefact control for SMM control protein annotation, profiling panel (AID 1118); conditions: BSA-A647 binding, fluorescence 635 nm, higher = more signal;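 note: score merges 667 nm emission intensity and signal-to-noise per printed compound spot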
Sequence of Albumin (Bos taurus) (P02769 whole entry, looked up): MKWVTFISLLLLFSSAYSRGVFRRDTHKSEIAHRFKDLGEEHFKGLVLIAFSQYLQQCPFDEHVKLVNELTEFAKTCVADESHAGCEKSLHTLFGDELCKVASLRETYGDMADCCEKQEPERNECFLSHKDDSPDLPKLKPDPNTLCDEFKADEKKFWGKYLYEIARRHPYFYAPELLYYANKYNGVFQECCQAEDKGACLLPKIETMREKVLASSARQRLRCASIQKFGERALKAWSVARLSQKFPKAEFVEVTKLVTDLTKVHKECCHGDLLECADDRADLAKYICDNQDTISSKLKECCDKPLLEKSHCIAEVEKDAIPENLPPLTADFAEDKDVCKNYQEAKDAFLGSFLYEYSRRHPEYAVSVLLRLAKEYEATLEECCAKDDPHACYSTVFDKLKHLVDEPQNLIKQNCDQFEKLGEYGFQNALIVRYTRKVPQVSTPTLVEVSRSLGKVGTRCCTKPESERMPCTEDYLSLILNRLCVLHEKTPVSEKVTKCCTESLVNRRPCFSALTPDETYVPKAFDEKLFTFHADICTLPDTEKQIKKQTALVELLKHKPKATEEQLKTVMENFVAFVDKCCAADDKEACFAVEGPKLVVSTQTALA

[1] = probe aXIP binding to arrayed compounds – biochemical, NeuroSMM set, 635/667 nm fluorescence, primary screen (AID 1119); conditions: small-molecule microarray, higher = more signal, called active from +8 up or from −8 down;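 note: probe is the protein aXip251-270 applied at 1 µg/mL to compound-printed slides; binding of probe to printed compounds measured as 667 nm fluorescence plus signal to noise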
[2] = probe aNOTCH3 binding on compound microarray – biochemical, small-molecule microarray, 635/667 nm fluorescence, primary screen (AID 1120); conditions: higher = more signal;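 note: probe is a biotin-tagged antibody raised against NOTCH3 rather than NOTCH3 protein; score merges spot fluorescence near 667 nm with spot signal to noise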
[3] = probe aNOTCH2 binding on compound microarray – biochemical, small-molecule microarray, 635/667 nm fluorescence, primary screen (AID 1121); conditions: higher = more signal;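 note: score merges feature fluorescence read at 667 nm with its signal to noise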
[4] = target: Carbonic anhydrase 2 (Homo sapiens) (UniProt P00918); assay: compounds binding carbonic anhydrase 2 – biochemical, small-molecule microarray, Alexa647-labelled CAII, profiling panel (AID 1122); conditions: CAII-A647 binding fluorescence, higher = more signal
[5] = COS7 lysate on small-molecule microarray, probe aHis, 635 nm (AID 1123); conditions: COS7 cell lysate, fluorescence, higher = more signal;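 note: z-score combines 667nm fluorescence intensity with signal-to-noise per printed compound spot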
[6] = probe aLAP1 signal on lysate-treated microarray – cell lysate, small-molecule microarray, COS7 lysate, primary screen (AID 1124); conditions: probe aLAP1, fluorescence, higher = more signal;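 note: lysate comes from COS7 cells expressing LAP1 and is applied at 0.3 µg/mL; score merges spot fluorescence near 667 nm with signal-to-noise over triplicate slides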
Sam68 (KHDRBS1) = assay: compounds binding KHDRBS1 protein – biochemical, small-molecule microarray, 635 nm fluorescence, primary screen (AID 1125); conditions: higher = more signal;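 note: score merges 667 nm channel intensity with signal to noise over triplicate slides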
[7] = tested on: Chordin-like protein 2 (CHRDL2); assay: compounds binding chordin-like 2 – biochemical, small-molecule microarray, 635 nm fluorescence, primary screen (AID 1126); conditions: fluorescence 635 nm, higher = more signal;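 note: printed compound slides probed with Chrdl2 protein at 4 µg/mL for 1 h at 4 C; score merges 667 nm emission intensity with signal to noise over three replicate slides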
[8] = target: Concanavalin-A (Canavalia ensiformis) (UniProt P02866); assay: compounds binding concanavalin A lectin – biochemical, small-molecule microarray, Alexa647 label, 635 nm, artefact control for SMM control protein annotation, primary screen (AID 1127); conditions: ConA-A647 binding fluorescence, higher = more signal;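 note: z combines 667 nm emission intensity with signal-to-noise across three replicate slides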
Sequence of Concanavalin-A (Canavalia ensiformis) (P02866 whole entry, looked up): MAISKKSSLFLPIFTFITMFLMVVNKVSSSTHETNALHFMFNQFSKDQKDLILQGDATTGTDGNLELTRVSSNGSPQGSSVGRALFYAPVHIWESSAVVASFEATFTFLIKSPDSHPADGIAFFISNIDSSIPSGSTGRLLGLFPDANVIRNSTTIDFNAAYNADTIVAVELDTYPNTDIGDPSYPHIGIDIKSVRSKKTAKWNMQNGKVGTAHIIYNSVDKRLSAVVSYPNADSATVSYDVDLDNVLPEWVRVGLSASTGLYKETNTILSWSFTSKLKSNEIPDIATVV

Row | Compound | composite z-score (Albumin (Bos taurus)) | composite Z-score [1] | composite z-score [2] | composite z-score [3] | composite z-score [4] | composite z-score [5] | composite z-score [6] | composite z-score (Sam68 (KHDRBS1)) | composite z-score [7] | composite z-score [8]
1 | C=CCOC(=O)[C@@H]1[C@H]2C(=O)O[C@H](c3ccccc3)[C@H](c3ccccc3)N2[C@H](c2ccc(OCCOC(=O)[C@H]3C[C@H]4C(=O)N[C@@H](CCCCN(C)C)C(=O)N4[C@H]3c3cccc(OCCO)c3)cc2)[C@@]12C(=O)Nc1ccccc12 | 0.172 | 0.597 (inactive) | -0.2 | 0.0018 | 0.656 | 0.668 | 0.781 | 0.846 | 0.0523 | 0.682
2 | CCOC(=O)C1=C[C@@H](C(C)(C)C)N(S(=O)(=O)c2ccc(C)cc2)[C@H]1c1ccc(OC)cc1 | 0.847 | -0.244 (inactive) | 0.116 | -0.0956 | 0.392 | 1.8 | 0.315 | 1.3 | 0.209 | 1.14
3 | COc1ccc([Si](C)(C)[C@@H]2[C@@H](CC(=O)N3CCC[C@H]3CO)O[C@]3(C(=O)N(Cc4cccc(N5C(=O)c6cccc7cccc5c67)c4)c4ccccc43)[C@H]2C)cc1 | 0.601 | 0.681 (inactive) | -0.0701 | -0.166 | 0.394 | 0.386 | 0.104 | 0.905 | 0.568 | 1.13
4 | [N-]=[N+]=NCc1ccccc1C[C@@]1(C(N)=O)N=C(c2ccc(OCCCO)cc2)O[C@@H]1c1ccccc1N=[N+]=[N-] | 0.873 | -0.254 (inactive) | 0.0065 | 0.0368 | 0.63 | 2.8 | 0.197 | 0.816 | 0.0247 | 1.12
5 | COc1ccc(C#Cc2ccc3c(c2)[C@]2(C(=O)N3)[C@H](c3ccccc3OCCO)N3[C@H](c4ccccc4)[C@H](c4ccccc4)OC(=O)[C@H]3[C@@H]2C(=O)NC[C@H](O)c2ccccc2)cc1 | 0.579 | -0.419 (inactive) | 0.11 | -0.0942 | 0.373 | 1.98 | 0.359 | 1.32 | -0.0767 | 1.07
6 | COCCCNC(=O)[C@@]1(CCC(=O)OC(C)(C)C)N=C(c2ccc(OCCCO)cc2)O[C@H]1c1ccccc1 | 0.838 | 0.0999 (inactive) | 0.141 | -0.0237 | 0.696 | 2.94 | 0.584 | 0.748 | -0.864 | 0.525
7 | CC(C)c1ccc(NN2C(C(O)c3ccccc3)C=CC3C(=O)N(c4ccccc4)C(=O)C32)cc1 (stereo not given) | 0.834 | -0.175 (inactive) | 0.216 | -0.0194 | 0.574 | 1.79 | -0.191 | 1.32 | -0.747 | 1.12
8 | CCCCC(=C=CC[C@@H](O)c1ccc(OCCO)cc1)CCO | 0.543 | 0.742 (inactive) | -0.0947 | -0.12 | 0.755 | 1.46 | 0.145 | 0.118 | -0.346 | -0.321
9 | CN1C2C=C(c3ccc(CO)cc3)C(C3C(=O)N(C(N)=O)C(=O)C32)C1C1CC1 (stereo not given) | -0.43 | -0.378 (inactive) | -0.206 | -0.146 | -0.117 | 0.151 | -0.262 | 0.267 | -0.0733 | 0.688
10 | COCCOC(=O)N1C(=O)[C@@]2(c3cc(C#CCNC(N)=O)ccc31)[C@H](C(=O)Nc1nc3ccccc3s1)[C@H]1C(=O)O[C@H](c3ccccc3)[C@H](c3ccccc3)N1[C@@H]2c1ccc(O)cc1 | -0.376 | -0.263 (inactive) | 0.0203 | -0.0094 | 0.214 | 0.734 | 0.16 | 1.02 | 0.306 | 1.1
11 | COc1ccc(C(=O)Nc2ccc(CN3C(=O)[C@]4(O[C@H](CC(=O)N(CCO)Cc5ccccc5)[C@@H]([Si](C)(C)c5ccc(OC)cc5)[C@@H]4C)c4ccccc43)cc2)cc1 | -0.622 | -0.21 (inactive) | -0.0288 | -0.193 | 0.541 | 1.58 | 1.62 | 1.35 | 1.18 | 0.905
12 | C=C[C@H](C)[C@@H](OC(=O)Nc1ccc(SC)cc1)c1ccc(OCCO)cc1 | 0.312 | 0.794 (inactive) | 0.137 | -0.0008 | 0.397 | 1.59 | 0.471 | 0.157 | 0.28 | 0.272
13 | C[N+](C)(C)CCCC[C@@H]1NC(=O)[C@H]2C[C@@H](C(=O)NCCCCCN)[C@@H](c3ccc(O)cc3)N2C1=O | 0.567 | -0.116 (inactive) | -0.0586 | -0.053 | 0.67 | 1.14 | 0.736 | 1.3 | 0.444 | 1.18
14 | C=C(CCCC)C(=O)CC[C@H](OC(=O)c1ccccc1-c1ccccc1C(=O)O)c1cccc(OCCO)c1 | 0.314 | -0.634 (inactive) | -0.161 | -0.126 | 0.749 | 0.729 | 1.07 | 0.225 | -0.189 | -1.14
15 | Cc1ccc(S[C@]2(C(=O)NCCN3CCOCC3)CC(=O)N(C(C)C)[C@@H]2c2ccc(CO)cc2I)cc1 | -0.233 | 0.289 (inactive) | -0.0111 | -0.0391 | 0.288 | 1.19 | 0.933 | 0.949 | -0.975 | -0.452
16 | CCOC(=O)C1=CCC(c2ccncc2)N(S(=O)(=O)c2ccc(C)cc2)C1 (stereo not given) | 0.924 | 0.525 (inactive) | 0.191 | -0.0621 | 0.702 | 2.6 | 1.05 | 1.3 | 0.192 | 0.786
17 | CC(C)(C)OC(=O)CC[C@]1(C(=O)N2CCOCC2)COC(c2ccc(OCCCO)cc2)=N1 | 0.947 | -0.124 (inactive) | -0.0387 | -0.129 | 0.853 | 2.85 | -0.494 | 0.836 | -1.17 | 0.0647
18 | COc1ccc([Si](C)(C)[C@H]2[C@H](CC(=O)N3CCC[C@H]3CO)O[C@@]3(C(=O)N(C)c4ccccc43)[C@@H]2C)cc1 | 0.728 | 1.38 (inactive) | 0.103 | -0.103 | 0.487 | 0.459 | 0.378 | 0.646 | 0.808 | 0.119
19 | CCOC(=O)C[C@H]1[C@H](OC(=O)c2cc3ccccc3oc2=O)[C@@H](NC(=O)c2ccc(-c3ccccc3)cc2)c2cc(OCCCO)ccc2N1C(=O)Cc1ccc(OC)cc1 | 0.0146 | 0.243 (inactive) | 0.213 | -0.0578 | 0.383 | 1.07 | 0.774 | 0.864 | 0.346 | 0.833
20 | CC1CC/C=C\[C@H]2OC34C=CCN(CCN5CCOCC5)C(=O)[C@H]3N(C(CO)C(C)C)C(=O)[C@@H]4C2C(=O)O1 (stereo not given in full) | -0.466 | 0.769 (inactive) | -0.111 | -0.0837 | 0.854 | 0.214 | 1.47 | 0.889 | -0.571 | 0.475
21 | O=C1OCC=C[C@H]2OC34C=CCN(Cn5nnc6ccccc65)C(=O)[C@H]3N(CCO)C(=O)[C@@H]4[C@@H]12 (stereo not given in full) | -1.46 | -0.358 (inactive) | -0.173 | -0.171 | 0.935 | 0.32 | -0.137 | 0.184 | -1.43 | -0.941

From PubChem BioAssay
